In the supplement of paper PMC10849652:
About 8,800 targets were measured; listed, in parts, are those with a hit and a random draw of the rest. About 0.5% of all pairs of compound and target were hits.

compound: CS(=O)(=O)CCNCc1ccc(-c2ccc3ncnc(Nc4ccc(OCc5cccc(F)c5)c(Cl)c4)c3c2)o1 [lapatinib]; test: log2 fold change, soluble protein after heating vs DMSO (PISA); higher = thermal stabilisation; K562 lysate, 10 uM; active = over 0.2 and 3.5 SD of the protein, either way, in both replicates (recomputed)
Procedure, shortened: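 Following dounce homogenisation of K562 pellets in PBS pH 7.4 with 1 mM MgCl2, crude extract at 1 mg/mL protein was incubated for 30 min with 10 μM compound. Aliquots were then heated for 3 min over 48°C-58°C and pooled, NP-40 was added to 0.5% at 4°C, and soluble protein was recovered as the supernatant at 21,000xg for 90 min. Channel-sum-equalised TMTpro 16plex LC-MS/MS quantified this protein. Each value, from duplicates, is a log-two fold change in thermal stability relative to solvent controls.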

UniProt Q8NC60, sequence (Q8NC60 whole entry, looked up): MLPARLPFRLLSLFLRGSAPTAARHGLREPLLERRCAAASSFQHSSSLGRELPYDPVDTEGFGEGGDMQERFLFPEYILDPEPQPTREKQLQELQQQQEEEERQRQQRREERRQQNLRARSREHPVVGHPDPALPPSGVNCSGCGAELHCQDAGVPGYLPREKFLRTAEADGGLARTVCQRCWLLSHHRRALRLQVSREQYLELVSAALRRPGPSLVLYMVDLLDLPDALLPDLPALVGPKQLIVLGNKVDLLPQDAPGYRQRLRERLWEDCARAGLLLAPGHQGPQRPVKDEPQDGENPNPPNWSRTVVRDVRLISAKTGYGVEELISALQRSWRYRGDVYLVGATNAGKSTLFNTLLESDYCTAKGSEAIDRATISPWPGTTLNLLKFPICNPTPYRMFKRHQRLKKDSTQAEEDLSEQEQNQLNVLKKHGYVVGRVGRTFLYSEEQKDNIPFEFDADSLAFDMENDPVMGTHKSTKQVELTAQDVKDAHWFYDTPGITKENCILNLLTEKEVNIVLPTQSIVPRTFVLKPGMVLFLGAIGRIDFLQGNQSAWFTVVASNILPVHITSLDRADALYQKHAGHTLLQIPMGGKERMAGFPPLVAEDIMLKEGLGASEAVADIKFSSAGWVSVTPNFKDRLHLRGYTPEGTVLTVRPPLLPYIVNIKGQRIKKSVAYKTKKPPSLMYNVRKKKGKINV
UniProt Q9Y5A7, sequence (Q9Y5A7 whole entry, looked up): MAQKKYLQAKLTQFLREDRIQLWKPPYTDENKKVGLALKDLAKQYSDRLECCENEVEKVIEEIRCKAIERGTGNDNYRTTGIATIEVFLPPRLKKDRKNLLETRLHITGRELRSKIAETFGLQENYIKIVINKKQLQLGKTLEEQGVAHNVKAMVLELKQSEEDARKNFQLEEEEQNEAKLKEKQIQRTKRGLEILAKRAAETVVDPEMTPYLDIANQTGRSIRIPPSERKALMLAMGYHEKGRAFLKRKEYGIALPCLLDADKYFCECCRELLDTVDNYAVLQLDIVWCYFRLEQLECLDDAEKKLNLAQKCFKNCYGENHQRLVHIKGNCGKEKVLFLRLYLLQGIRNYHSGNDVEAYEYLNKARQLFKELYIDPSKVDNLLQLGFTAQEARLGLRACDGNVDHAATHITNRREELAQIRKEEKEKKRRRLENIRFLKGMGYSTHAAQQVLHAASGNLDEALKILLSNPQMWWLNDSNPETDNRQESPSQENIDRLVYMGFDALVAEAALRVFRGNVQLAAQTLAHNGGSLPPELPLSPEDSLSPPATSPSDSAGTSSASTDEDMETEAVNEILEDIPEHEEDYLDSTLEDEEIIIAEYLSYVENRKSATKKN
UniProt Q9BZF3, sequence (Q9BZF3 whole entry, looked up): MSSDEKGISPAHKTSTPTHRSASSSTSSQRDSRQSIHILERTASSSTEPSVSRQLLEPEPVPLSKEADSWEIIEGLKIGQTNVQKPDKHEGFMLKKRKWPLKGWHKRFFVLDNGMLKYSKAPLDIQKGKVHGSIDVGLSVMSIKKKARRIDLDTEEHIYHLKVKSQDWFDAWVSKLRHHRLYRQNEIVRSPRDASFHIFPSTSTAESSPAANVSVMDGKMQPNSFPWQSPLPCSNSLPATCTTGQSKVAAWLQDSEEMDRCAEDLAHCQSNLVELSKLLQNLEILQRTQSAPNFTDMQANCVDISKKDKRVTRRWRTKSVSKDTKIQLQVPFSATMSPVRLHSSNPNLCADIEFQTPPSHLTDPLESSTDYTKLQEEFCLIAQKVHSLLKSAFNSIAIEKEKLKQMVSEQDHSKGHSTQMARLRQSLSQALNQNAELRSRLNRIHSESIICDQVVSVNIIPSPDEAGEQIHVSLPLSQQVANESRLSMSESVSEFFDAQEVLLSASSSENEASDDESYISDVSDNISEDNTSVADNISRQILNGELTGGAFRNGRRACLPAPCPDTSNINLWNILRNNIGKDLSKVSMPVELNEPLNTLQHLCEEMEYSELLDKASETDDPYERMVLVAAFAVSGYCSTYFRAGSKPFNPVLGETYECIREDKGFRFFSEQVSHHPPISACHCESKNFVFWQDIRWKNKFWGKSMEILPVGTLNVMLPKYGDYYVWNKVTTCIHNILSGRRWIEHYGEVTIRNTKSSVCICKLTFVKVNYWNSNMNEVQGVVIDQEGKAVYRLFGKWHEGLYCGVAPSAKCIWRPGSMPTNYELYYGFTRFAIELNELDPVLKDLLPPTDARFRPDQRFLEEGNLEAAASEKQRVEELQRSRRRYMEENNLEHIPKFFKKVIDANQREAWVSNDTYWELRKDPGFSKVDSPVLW
UniProt Q9H857, sequence (Q9H857 whole entry, looked up): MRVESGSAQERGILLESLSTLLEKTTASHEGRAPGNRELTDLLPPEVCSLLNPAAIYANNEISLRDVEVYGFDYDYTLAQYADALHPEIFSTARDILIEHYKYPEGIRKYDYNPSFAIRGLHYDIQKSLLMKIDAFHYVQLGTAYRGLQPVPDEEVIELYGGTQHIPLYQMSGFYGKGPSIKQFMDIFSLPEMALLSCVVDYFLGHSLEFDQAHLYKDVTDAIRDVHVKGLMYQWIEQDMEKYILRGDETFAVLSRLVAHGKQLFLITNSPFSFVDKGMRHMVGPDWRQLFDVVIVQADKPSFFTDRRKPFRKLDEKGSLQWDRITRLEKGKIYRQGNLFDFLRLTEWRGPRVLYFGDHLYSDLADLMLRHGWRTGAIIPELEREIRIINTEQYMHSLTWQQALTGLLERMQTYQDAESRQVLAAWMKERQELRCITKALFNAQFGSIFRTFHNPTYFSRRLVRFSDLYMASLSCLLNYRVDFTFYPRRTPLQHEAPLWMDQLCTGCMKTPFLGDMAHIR
UniProt Q15021, sequence (Q15021 whole entry, looked up): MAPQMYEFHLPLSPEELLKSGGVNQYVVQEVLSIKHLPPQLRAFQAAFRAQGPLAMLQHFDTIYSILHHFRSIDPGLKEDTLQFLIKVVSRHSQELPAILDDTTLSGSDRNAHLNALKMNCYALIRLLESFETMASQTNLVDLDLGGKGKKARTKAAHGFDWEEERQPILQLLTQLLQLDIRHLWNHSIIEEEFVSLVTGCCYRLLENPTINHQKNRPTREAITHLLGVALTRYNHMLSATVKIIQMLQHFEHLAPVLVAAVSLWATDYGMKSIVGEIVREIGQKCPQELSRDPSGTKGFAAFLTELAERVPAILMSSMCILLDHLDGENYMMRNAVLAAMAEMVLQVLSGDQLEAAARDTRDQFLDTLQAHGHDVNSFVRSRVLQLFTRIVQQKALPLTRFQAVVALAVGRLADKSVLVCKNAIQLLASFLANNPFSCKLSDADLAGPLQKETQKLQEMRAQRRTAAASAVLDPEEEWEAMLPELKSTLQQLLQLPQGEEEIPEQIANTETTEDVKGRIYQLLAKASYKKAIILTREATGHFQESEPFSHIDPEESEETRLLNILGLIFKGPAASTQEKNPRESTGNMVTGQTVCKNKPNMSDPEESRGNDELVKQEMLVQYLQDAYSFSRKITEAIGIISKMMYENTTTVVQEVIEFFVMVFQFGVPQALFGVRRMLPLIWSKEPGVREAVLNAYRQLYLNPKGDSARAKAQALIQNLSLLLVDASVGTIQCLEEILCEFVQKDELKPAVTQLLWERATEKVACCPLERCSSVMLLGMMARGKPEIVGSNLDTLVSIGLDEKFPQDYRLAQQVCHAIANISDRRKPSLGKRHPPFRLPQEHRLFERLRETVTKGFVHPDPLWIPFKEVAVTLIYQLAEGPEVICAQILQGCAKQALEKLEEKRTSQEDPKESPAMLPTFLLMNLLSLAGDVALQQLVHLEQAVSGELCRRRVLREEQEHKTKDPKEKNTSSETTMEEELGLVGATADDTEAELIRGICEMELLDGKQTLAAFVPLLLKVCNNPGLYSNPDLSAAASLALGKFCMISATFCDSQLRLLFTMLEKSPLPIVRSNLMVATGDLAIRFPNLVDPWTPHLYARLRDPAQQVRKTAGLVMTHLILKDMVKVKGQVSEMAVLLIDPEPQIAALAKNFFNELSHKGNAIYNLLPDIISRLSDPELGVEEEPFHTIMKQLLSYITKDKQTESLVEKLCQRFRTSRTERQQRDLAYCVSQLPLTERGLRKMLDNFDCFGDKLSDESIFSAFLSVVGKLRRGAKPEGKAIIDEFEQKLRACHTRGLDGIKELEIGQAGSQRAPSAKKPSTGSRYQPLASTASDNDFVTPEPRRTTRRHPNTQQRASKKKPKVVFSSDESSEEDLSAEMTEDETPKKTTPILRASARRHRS
UniProt Q6GQQ9, sequence (Q6GQQ9 whole entry, looked up): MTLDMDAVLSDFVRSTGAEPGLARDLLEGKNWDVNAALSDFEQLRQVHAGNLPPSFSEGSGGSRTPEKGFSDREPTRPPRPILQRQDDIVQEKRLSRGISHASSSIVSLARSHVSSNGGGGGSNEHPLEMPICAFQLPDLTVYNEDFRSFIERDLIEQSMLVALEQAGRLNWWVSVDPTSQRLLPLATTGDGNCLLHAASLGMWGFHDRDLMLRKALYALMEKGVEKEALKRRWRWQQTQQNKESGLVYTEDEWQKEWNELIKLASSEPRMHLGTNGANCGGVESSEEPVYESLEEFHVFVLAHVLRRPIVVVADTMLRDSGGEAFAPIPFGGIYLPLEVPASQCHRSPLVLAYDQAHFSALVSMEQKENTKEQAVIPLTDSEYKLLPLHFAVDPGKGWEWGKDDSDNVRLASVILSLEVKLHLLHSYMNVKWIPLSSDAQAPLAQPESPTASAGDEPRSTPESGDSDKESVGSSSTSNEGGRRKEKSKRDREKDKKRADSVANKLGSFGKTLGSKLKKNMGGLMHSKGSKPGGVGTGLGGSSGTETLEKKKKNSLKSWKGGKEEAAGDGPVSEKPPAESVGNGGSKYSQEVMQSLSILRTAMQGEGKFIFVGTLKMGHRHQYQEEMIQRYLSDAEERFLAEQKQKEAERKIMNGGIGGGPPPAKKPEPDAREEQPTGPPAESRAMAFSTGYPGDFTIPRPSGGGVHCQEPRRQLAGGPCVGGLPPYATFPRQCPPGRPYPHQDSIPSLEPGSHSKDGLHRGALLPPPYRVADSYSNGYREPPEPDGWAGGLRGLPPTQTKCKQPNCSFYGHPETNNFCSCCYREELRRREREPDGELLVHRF

log2 fold change, inactive:
NTPCR (UniProt Q9BSD7) -0.003
MTHFD1L (UniProt B7ZM99) -0.075
NOA1 (UniProt Q8NC60) -0.043
NT5DC2 isoform 2 (UniProt Q9H857) -0.036
OTUD7B (UniProt Q6GQQ9) 0.033
NADK2 (UniProt Q4G0N4) 0.02
NTMT1 (UniProt Q9BV86) -0.008
OSGEP (UniProt Q9NPF4) -0.011
NDUFA4 (UniProt O00483) 0.124
NUB1 (UniProt Q9Y5A7) -0.002
NFATC2 (UniProt Q13469) -0.003
ORC2 (UniProt Q13416) 0.016
NELFCD (UniProt Q8IXH7) -0.035
NMRAL1 (UniProt Q9HBL8) -0.003
PAIP2 (UniProt Q9BPZ3) 0.013
NCAPD2 (UniProt Q15021) -0.033
NEDD8 (UniProt Q15843) 0.04
NFIC (UniProt P08651) -0.004
NELFA (UniProt Q9H3P2) -0.031
NLRP2 (UniProt Q9NX02) 0.004
OSBPL6 isoform 5 (UniProt Q9BZF3) 0.077
MTCH2 (UniProt Q9Y6C9) -0.023
NAA38 isoform 2 (UniProt Q9BRA0) -0.028
